Screens: PubChem, National Center for Advancing Translational Sciences (NCATS)
Hits are enriched below; roughly 19% of the tested compounds scored in any of these assays.
HT1080NT lethal – kills 2HG-producing HT-1080-NT fibrosarcoma cells; HT-1080-NT fibrosarcoma viability, CellTiter-Glo ATP luminescence, 48 h; Potency, µM (doses to about 46.1 µM), inactives show at the highest dose activity, negative = less viability, hits mostly cytotoxic; 1.6% of 360,000 active; AID 686970;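 also: NT is the 2HG producing partner of a matched IDH1 knockdown line; potency is read from the fitted curve at half-maximal effect; 0% = DMSO-treated cells and -100% = media-only wells without cells; nearly all actives have a fitted effect of over 55% in size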
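A 48-hour cytotoxicity screen used HT-1080-NT cells plated 2 hours before compound delivery. ATP-based CellTiter-Glo luminescence measured viability, normalized to DMSO and no-cell controls.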
DT40 TDP1 CPT – growth inhibition of DT40 Tdp1-/-;hTDP1 cells with camptothecin (screen for TDP1 inhibitors). Potency, µM (titrated, usually from 46.2 µM), without a hit: at the highest dose activity change, negative = growth inhibition, hits mostly inhibitors. 12% of 420,000 active. chicken DT40 Tdp1-/-;hTDP1 cells + 20 nM CPT, ATP luminescence, 48 h; also: potency is read from the fitted curve at half-maximal effect; nearly all actives have a fitted effect of over 55% in size
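Chicken DT40 Tdp1-/- cells stably complemented with human TDP1 were seeded at 400 cells/well in medium containing 20 nM camptothecin, exposed to pin-transferred compounds, and grown at 37 °C for at least 48 hr. Viability was read as ATP luminescence.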
HT1080 IDH1KD tx – HT-1080 IDH1 knockdown cell toxicity (counter line); HT-1080 IDH1 knockdown viability, ATP luminescence, 48 h; Potency, µM (titrated, usually from 46.1 µM), for inactives: at the highest dose activity, negative = toxicity, usual class: cytotoxic; 2% of 360,000 active; AID 686971;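 also: potency is read from the fitted curve at half-maximal effect; 0% = DMSO wells and -100% = cell-free medium wells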
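HT-1080-IDH1KD cells (IDH1 knocked down), 750/well in RPMI with 5% FBS, treated with compound 48 h at 37 degrees C. Viability by CellTiter-Glo luminescence, normalised to DMSO and no-cell wells; concentration-response curves classed.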
IL-1B inflam inh – inflammasome signaling inhibition, IL-1 beta readout. activity change, % at 57.5 µM. 4.7% of 360,000 active. THP-1 LPS/ATP IL-1B secretion, AlphaLISA, 16 h; stronger effect = lower value; in the data active = activity change below about -50%; inconclusive = mostly about -30% to -49%
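THP-1 cells pretreated 1 hr with compounds (up to 57.5 uM final), then stimulated with LPS (250 ng/mL final) plus ATP (1.25 mM final); secreted IL-1B measured by AlphaLISA after 16 hr, decreased signal indicating inhibition.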
ELG1 DNA repair – ELG1-dependent DNA repair inhibition | HEK293T ELG1-luciferase reporter, luminescence, 16 h; DNA damage induced by 5-fluorouridine | Potency, µM (series often up to 46.1 µM), inactives show at the top dose activity change, negative = inhibition, usual class: inhibitors | 2.3% of 330,000 active; also: potency is read from the fitted curve at half-maximal effect; nearly all actives have a fitted effect of over 55% in size
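DMSO vehicle served as the neutral condition. Each well held 2,000 cells given 5-fluorouridine plus compound; after 16 hr at 37 °C/5% CO2, ONE-Glo was added and luciferase measured 30 min later.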
DT40 TDP1 no CPT – qHTS for Inhibitors of human tyrosyl-DNA phosphodiesterase 1 (TDP1): qHTS in cells in absence of CPT; Potency, µM (titrated, usually from 46.2 µM), without a hit: at the highest dose activity change, negative = growth inhibition, hits mostly inhibitors; 15% of 420,000 active; DT40 Tdp1-/- hTDP1 cells, no CPT, ATP luminescence, 48 h; AID 686978, 2013; also: potency is read from the fitted curve at half-maximal effect; nearly all actives have a fitted effect of over 55% in size
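DT40 Tdp1-/-;hTDP1 cells, no CPT (DMSO vehicle only), 400 cells/well; compounds pin-transferred; ≥48 hr, 37 °C; CellTiter-Glo 30 min RT dark, luminescence read.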
An asterisk follows results filed as active; ? = inconclusive; nt = no result shown; [ ] = remark or other dose. Unless noted, calls follow the shape of the dose curve; as a rule, active = well fitted curve in the direction sought with a large enough effect; inconclusive = small, poorly fitted or top-dose-only effect, or another doubt; inactive = no such curve, though single readings can be large; an effect the other way counts as inactive or inconclusive. Unless noted, % is scaled to controls: 0 for no effect and ±100 for the full control effect.

SMILES | HT1080NT lethal | DT40 TDP1 CPT | HT1080 IDH1KD tx | IL-1B inflam inh | ELG1 DNA repair | DT40 TDP1 no CPT
Cn1nc(C(=O)NCCc2ccc(S(N)(=O)=O)cc2)c2ccccc2c1=O | ? | 2% | 7% | 29 | ? | -22%
Cc1onc(-c2ccc(Cl)cc2)c1-c1ccnn1S(=O)(=O)c1cccc(C(F)(F)F)c1 | -6% | ? | -25% | -20 | -12% | 23µM*
O=C(Nc1cccc(Cl)c1)c1ccc2sc([C@H]3C[C@H](O)[C@@H](CO)O3)nc2c1 | -13% | 26µM* | ? | 2 | nt | 23µM*
O=C1N(Cc2cccc(Cl)c2)C[C@@H]2C[C@@H](c3ccc4nonc4c3)N3CCC[C@@]123 | -22% | ? | -22% | -29 | ? | 18µM*
COc1cccc(NC(=O)C2CC(=O)N(c3ccc(Br)cc3)C2)c1 (stereo not drawn) | nt | -2% | nt | nt | nt | -8%
CCc1nc2ccc(C(=O)N(C)CC(=O)Nc3cccc(F)c3)cc2nc1CC | -10% | ? | -1% | 14 | -27% | ?
Cc1cc(C)cc(NC(=O)C2CCCN2S(=O)(=O)c2ccc3nc(-c4ccccc4)[nH]c3c2)c1 (stereo not drawn) | nt | ? | nt | nt | nt | 15µM*
O=C(Nc1ccccc1Cl)c1cc2ccccc2o/c1=N\O | -9% | ? | 2% | 4 | ? | 10µM*
CCOC(=O)C1CCN(C(=O)CNC(=O)c2nn(-c3ccc(OC)c(OC)c3)c(=O)c3ccccc23)CC1 | 1% | 3% | 3% | -26 | 4% | ?
CCOc1ccc(S(=O)(=O)Nc2cccc(-c3ccc(N4CCCC4)nn3)c2)cc1 | nt | 7.3µM* | nt | nt | nt | ?
Cc1ccc(S(=O)(=O)N(C)c2ccc(OCC(=O)Nc3nc4c(ccc5ccccc54)s3)cc2)cc1 | 14% | ? | 15% | -12 | -23% | ?
CC(C)(C)n1nc(-c2ccc(F)cc2)c2c(N)ncnc21 | ? | 23µM* | ? | -25 | 21% | 16µM*
O=C(C1CCC(=O)N1Cc1ccccc1Cl)N1CCN(c2cccc(Cl)c2)CC1 (stereo not drawn) | -14% | 23µM* | ? | -2 | -8% | 23µM*
COc1ccc(S(=O)(=O)N2CCN(Cc3ccccc3OC)CC2)cc1 | 1% | -25% | 5% | -8 | nt | ?
CC(OC(=O)c1ccc(-c2ccc([N+](=O)[O-])cc2)o1)C(=O)NC(N)=O (stereo not drawn) | 0% | -11% | -4% | 13 | 1% | -20%
COc1ccc(/C=N/NC(=O)c2ccco2)cc1Cn1nc(C)c([N+](=O)[O-])c1C | -5% | ? | -5% | 20 | -2% | 18µM*
FC(F)Oc1ccc(NC(=S)NC2CCCCCCC2)cc1 | ? | ? | ? | -91* | 19% | ?
CCCCNc1cc(C)nc(NCc2ccccc2)n1 | 26µM* | 9.2µM* | 23µM* | -98* | 15µM* | 5.8µM*
NC(=S)NN=C1c2ccccc2-c2c(F)c(F)c(F)c(F)c21 | -17% | 7.3µM* | ? | -111* | nt | 12µM*
Cc1ccc(CSc2c(C)cnc3c2c(=O)n(C)c(=O)n3C)cc1 | nt | 23µM* | nt | nt | nt | ?
CCC(=O)Nc1ccc2c(c1)C(=O)N(C1CCCCC1)C2=O | -3% | ? | -18% | -26 | -4% | ?
O=C(CN1CCOc2ccccc21)N1CCN(c2cccc(Cl)c2)CC1 | -1% | ? | -10% | ? | nt | 29µM*
Cn1c(=O)c(-c2ccc(Cl)cc2)nc2cnc(N3CCOCC3)nc21 | nt | 4% | nt | nt | nt | 1%
COc1ccc(CN(C)C2c3ccccc3-c3ccccc32)cc1 | -29% | -29% | ? | 0 | ? | ?
Cc1cc(-c2ccnc(-n3ncc(C(=O)NCCc4cccnc4)c3C)n2)c(C)s1 | nt | -3%[9.04 µM] | nt | nt | nt | ?
SMILES | HT1080NT lethal | DT40 TDP1 CPT | HT1080 IDH1KD tx | IL-1B inflam inh | ELG1 DNA repair | DT40 TDP1 no CPT
COc1ccc(C2CC(c3ccccc3)=NN2C(=O)CSc2nnnn2-c2cccc(C)c2)cc1 (stereo not drawn) | 1% | -17% | 25% | 7 | nt | -16%
CCN(CC(=O)NC(=O)NC1CCCC1)Cc1ccccc1 | 7% | 4% | 1% | 1 | 2% | 1%
CCOC(=O)c1c(C)oc2ccc(N(C(=O)Oc3ccccc3)S(=O)(=O)c3ccccc3)cc12 | nt | 2% | nt | nt | nt | -29%
CC(C)c1nc(N(C)S(C)(=O)=O)nc(-c2ccc(F)cc2)c1/C=C/C(O)CC(O)CC(=O)O (stereo not drawn) | nt | -20% | nt | nt | nt | -51%
Cc1ccccc1/C=C(\C#N)c1nc(-c2ccc(Cl)cc2)cs1 | nt | -5% | nt | nt | nt | -17%
CC(C)C[C@@H]1CN(CCCC[C@H]2CNC(=O)C(=O)N2CCC2CCCCC2)C(=O)C(=O)N1CC1CCCCC1 | 2% | -19% | 3% | 65 | nt | -30%
Cc1ccc(/C=C2\SC(N3CCCCC3)=NC2=O)cc1 | -10% | ? | -9% | -66* | ? | ?
COc1ccc(N=C2C(=Nc3ccc(OC)cc3)N(c3ccc(OC)cc3)C(=S)N2c2ccccc2)cc1 | ? | 21µM* | 4% | -20 | ? | 18µM*
Cc1cc(C(=O)N/N=C/C=C/c2ccccc2)n[nH]1 | 29% | -5% | ? | -23 | 18% | -9%
c1ccc(Nc2nc3ccccc3n3cnnc23)cc1 | 4% | -26% | 3% | 34 | 9% | -25%
COCOc1cccc(CN2CCC2(C)C(=O)Nc2cc(OC)ccc2OC)c1 (stereo not drawn) | ? | 26µM* | -18% | 24 | nt | ?
COc1cccc(N2CCN(C(=O)c3cc4c(s3)-c3c(C)cccc3OC4)CC2)c1 | nt | ? | nt | nt | nt | 23µM*
CCc1ccccc1OCC(=O)Nc1nc(-c2cccnc2)cs1 | -39% | 3.3µM* | ? | 123 | -27% | 3.3µM*
O=C(NCCc1c[nH]c2ccccc12)OCCCCOC(=O)NCCc1c[nH]c2ccccc12 | ? | 18µM* | ? | -51* | ? | 23µM*
CSc1ccc(/C=C/c2nc3ccccc3n2S(=O)(=O)c2cccc(Cl)c2)cc1 | nt | 13µM* | nt | nt | nt | 10µM*
